# A selection: hits, their analogues and other compounds. The true share with any hit is near 8%.
# Gal4-VP16 FLuc = counter-screen for ROR gamma inhibitors: Gal4-VP16 reporter | Drosophila S2 Gal4-VP16 UAS-luciferase, luminescence, 20 h | 310,000 tested, 3.5% active | Potency, µM (highest dose often 53.6 µM), inactives show top-dose activity, negative = inhibition, most hits filed as inhibitors | AID 2546;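 further: Gal4-VP16 expression switched on by copper sulfate through the metallothionein promoter; potency means the concentration at half of the fitted maximal effect; nearly all actives have a fitted effect of over 50% in size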
# FBPA coupling cs = inhibits coupling enzyme system, counter-screen for aldolase hits; coupling enzyme system counterscreen, AmpLite Red fluorescence; activity change, negative = inhibition, % at 58.2 µM, hits read low; 290,000 tested, 0.67% active; AID 2472; in the data active means activity change below about -30%
#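 Activity here indicates interference with the coupling reaction, not aldolase inhibition. Compounds at 57.5 uM final met coupling enzymes for 10 min at RT; substrate and AmpLite Red detection followed, with a 525/598 nm fluorescence read after 20 min.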
# RORgamma inh = blocks mouse ROR gamma transcriptional activity | AID 2551 | Drosophila S2 Gal4-RORgamma UAS-luciferase reporter, 20 h | Potency, µM (series often up to 53.6 µM), for inactives: at the top dose activity change, negative = inhibition, actives largely listed as inhibitors | 310,000 tested, 5.4% active | P51450; further: potency means the concentration at half of the fitted maximal effect; nearly all actives have a fitted effect of over 60% in size
#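 Drosophila S2 cells stably expressing Gal4-DBD/mouse RORγ fusion under metallothionein promoter plus UAS-luciferase; compound 1 h, then 700 uM CuSO4 induction for 20 h at ambient temperature; inhibition read as reduced luminescence.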
# TSHR antag = blocks TSH signaling through the human TSH receptor; 330,000 tested, 0.2% active; TSHR-expressing cells, TSH-stimulated cAMP HTRF, 2 h; stronger effect = lower value; activity change, negative = inhibition, % at 11.5 µM; AID 504810;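 active means activity change below a set negative limit, meaning inhibition stronger than a set level, cut at about -70% in these data; inconclusive means activity change between two set negative limits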
# Target sequence (P16473 whole entry, looked up): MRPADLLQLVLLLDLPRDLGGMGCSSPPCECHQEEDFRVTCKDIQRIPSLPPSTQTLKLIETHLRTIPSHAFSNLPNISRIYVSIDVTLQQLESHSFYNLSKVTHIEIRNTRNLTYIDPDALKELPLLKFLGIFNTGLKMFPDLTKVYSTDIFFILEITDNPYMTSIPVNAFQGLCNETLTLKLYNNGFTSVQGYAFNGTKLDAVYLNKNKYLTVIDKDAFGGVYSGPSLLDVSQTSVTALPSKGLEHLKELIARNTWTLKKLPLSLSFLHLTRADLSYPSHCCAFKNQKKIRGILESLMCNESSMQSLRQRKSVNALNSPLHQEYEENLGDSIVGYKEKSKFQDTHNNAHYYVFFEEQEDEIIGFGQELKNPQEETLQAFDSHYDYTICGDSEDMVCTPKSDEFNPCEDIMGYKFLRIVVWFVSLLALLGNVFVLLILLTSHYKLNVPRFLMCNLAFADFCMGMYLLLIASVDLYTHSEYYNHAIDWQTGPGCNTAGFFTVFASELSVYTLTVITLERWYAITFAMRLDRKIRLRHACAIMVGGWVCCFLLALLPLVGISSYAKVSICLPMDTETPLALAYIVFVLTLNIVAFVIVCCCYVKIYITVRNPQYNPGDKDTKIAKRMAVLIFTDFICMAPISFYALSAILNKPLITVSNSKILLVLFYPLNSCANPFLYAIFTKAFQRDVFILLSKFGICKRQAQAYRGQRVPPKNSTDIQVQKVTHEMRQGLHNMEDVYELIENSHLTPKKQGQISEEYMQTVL
#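 TSHR-expressing cells were treated with compounds, then stimulated with TSH at EC80 (4nM final) for 2 hours at 37 deg C. Cellular cAMP was measured by HTRF competition between lysate cAMP and cAMP-d2 for a cryptate-labelled anti-cAMP antibody.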
# ELG1 DNA repair = inhibitors of ELG1-dependent DNA repair in HEK293T cells; HEK293T ELG1-luciferase reporter, luminescence, 16 h; DNA damage induced by 5-fluorouridine; AID 504467; Potency, µM (series often up to 46.1 µM), inactives show top-dose activity change, negative = inhibition, usual class: inhibitors; 330,000 tested, 2.3% active; further: potency means the concentration at half of the fitted maximal effect; nearly all actives have a fitted effect of over 55% in size
#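 Step one: seed 2,000 cells per well. Step two: pin-transfer compound or DMSO alongside 5-fluorouridine. Step three: incubate 16 hr, 37 °C, 5% CO2. Step four: add ONE-Glo, wait 30 min, read luminescence.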
# * hit, by the source's call; ? = inconclusive; . = no result shown; [ ] = another dose, or the depositor's remark. Unless noted, the call rests on the fitted dose curve; in most records, active means well fitted curve in the direction sought with a large enough effect; inconclusive means small, poorly fitted or top-dose-only effect, or another doubt; inactive means no such curve, though single readings can be large; an effect the other way counts as inactive or inconclusive. On the % scale 0 is the no-effect control and ±100 the full control effect.
SMILES,Gal4-VP16 FLuc,FBPA coupling cs,RORgamma inh,TSHR antag,ELG1 DNA repair
CC1CCCCC1NC(=O)CCNS(=O)(=O)c1ccc(Cl)cc1 (stereo not drawn),4%,-1,10%,-7,2%
Cc1ccc(NC(=S)NNS(=O)(=O)c2ccc3ccccc3c2)cc1Cl,?,0,11µM*,3,?
Cc1cccc(N2C(=N)SCC2=O)c1C,2%,-5,-8%,9,4%
O=C1NC[C@@H](c2ccccc2)OC(=O)[C@@H](Cc2ccc(F)cc2)C/C=C\C[C@@H]1CC(=O)N(CCO)Cc1ccccc1,.,.,.,-13,21µM*
CC(=O)/C(=N\Nc1ccccc1)Sc1nnc(-c2ccccc2)n1-c1ccccc1,?,-2,10µM*,25,?
O=C(c1ccco1)N1CCN(c2ncnc3c2nnn3Cc2ccccc2Cl)CC1,-2%,-3,?,?,23µM*
C=C(C)CNC(=S)NNC(=O)c1ccncc1,-7%,1,?,4,8%
Cc1ccc(C)c(NC(=S)NCc2ccc3[nH]c4c(c3c2)CCCC4)c1,6.3µM*,1,2µM*,-3,?
CC(=O)[C@@H]1[C@H]2[C@H](C(=O)[C@H]3OC[C@@H]2O3)[C@H]2C=Cc3ccccc3N21,?,-17,?,.,.
CN1C(=O)C(=O)N(CC(=O)Nc2ccccc2OC(F)F)C1=O,.,.,.,7,13%
O=C(CCn1c(=O)c2ccccc2n(Cc2ccccc2)c1=O)NC1CCN(Cc2ccccc2)CC1,-4%,0,0.11µM*,6,-22%
O=C(Nc1ccc(NC(=O)c2cccc([N+](=O)[O-])c2)cc1)c1cccc([N+](=O)[O-])c1,-7%,2,10%,-3,?
COC(=O)[C@@]1(Cc2ccc(OC)cc2)[C@H]2c3cc(C(=O)N4CCCC4)n(CCF)c3C[C@H]2CN1C(=O)c1ccccc1,-5%,0,16%,.,.
C=CCN1C(=O)C(CC(C)C)NC1=S (stereo not drawn),-17%,6,-29%,.,.
OC(c1ccccc1)c1nccc2ccccc12 (stereo not drawn),-11%,-1,13µM*,3,16%
COc1ccc2cc3cc(C(=O)N4CCN(c5ccccn5)CC4)oc3nc2c1,5%,-2,-8%,-14,-4%
CCOC(=O)Cc1csc(NC(=O)c2ccncc2)n1,-10%,1,15%,1,-3%
O=C(COc1ccc(Cl)cc1Cl)N/N=C/c1ccc(OC2OC(CO)C(O)C(O)C2O)cc1 (stereo not drawn),4%,2,11µM*,7,?
Cc1cccc(NC(=O)c2cc(-c3ccc(C)s3)nc3ccccc23)n1,-25%,3,-5%,2,6.5µM*
O=C(c1ccc(N2CCCC2=O)cc1)N1CCN(c2ccccc2O)CC1,.,.,.,8,18µM*
COC(=O)CCC(=O)OC1(C)C(=O)C2=CN(CCCOC(C)C)C(c3ccc(OC)cc3)=CC2=C(Br)C1=O (stereo not drawn),-6%,-41*,-14%,-5,-1%
Cc1ccc(-c2nc3cc(C)ccc3o2)cc1,14µM*,0,11µM*,13,?
Cc1cccc(-n2c(-c3csc(C)c3C)n[nH]c2=S)c1,11µM*,2,2.5µM*,-7,-12%
CSc1cccc(CN2CCCC(C(=O)Nc3cccc(-n4cccn4)c3)C2)c1 (stereo not drawn),-4%,.,-11%,40,30%
O=C(NCC1CC1)c1ccc2c3n(nc2c1)-c1ccccc1CO3,?,5,14µM*,-7,?
SMILES,Gal4-VP16 FLuc,FBPA coupling cs,RORgamma inh,TSHR antag,ELG1 DNA repair
CCN(CC(=O)Nc1ccc(OC)cc1)C(=O)Cc1ccc(OC)c(S(=O)(=O)N2CCOCC2)c1,.,.,.,-4,21%
C=C(C)CNC(=S)Nc1cccc2cnccc12,-23%,-1,-18%,44,?
NNC(=O)c1ccc(CSc2cccc3cccnc23)cc1,-8%,0,?,25,-1%
CO[C@H]1COC(=O)CCC[C@H](C)[C@H](OC)COC(=O)C/C=C\[C@@H]1C,-1%[10 µM],-1,11%[10 µM],.,.
Cn1nc([N+](=O)[O-])nc1S(C)(=O)=O,?,-14,5µM*,26,?
CCC(=O)OCCNc1cc(SCCC(=O)OC)c2nonc2c1[N+](=O)[O-],?,-18,-11%,-5,18%
O=C(N/N=C/C1CC=CCC1)c1cc(Br)ccc1O (stereo not drawn),?,2,?,-27,?
CCC(C)c1ccccc1NC(=S)NC(=O)c1ccco1 (stereo not drawn),3.2µM*,.,3.5µM*,35,?
COc1cccc(NC(=S)NC(C)c2ccc(OC)c(OC)c2)c1 (stereo not drawn),?,2,7.9µM*,-8,-15%
S=C(NCCc1ccccc1)N/N=C/c1cccc(Cl)c1Cl,?,5,22µM*,6,12%
Cn1c(CNC(=O)CNC(=O)c2ccc(C(C)(C)C)cc2)cc(=O)n(C)c1=O,2%,-2,-12%,5,15%
O=C(NC(=S)NCc1ccccc1)c1ccccc1Br,10µM*,3,8.9µM*,11,?
C=C(C)CNC(=S)NNC(=O)CCn1c2ccccc2c2ccccc21,?,-3,7.1µM*,-6,0%
CCOC(=O)C(=O)Nc1nc(-c2ccc3c(c2)CCN3C(=O)C2CC2)c(C)s1,?,1,16%,-4,?
N#Cc1cccc(NC(=O)Cn2cnc(S(=O)(=O)N3CCCCC3)c2)c1,-7%,2,3%,-8,0%
Cc1ccc(C2=NN(C(=O)c3ccco3)C(O)(C(F)(F)F)C2)cc1 (stereo not drawn),?,-2,?,-4,-19%
O=C(CSc1ccccc1F)NCC1(N2CCCCC2)CCCCC1,.,.,.,5,?
CC(=O)Nc1nc(-c2ccc3c(c2)CC(C)N3C(=O)C2CC2)c(C)s1 (stereo not drawn),13%,0,10%,3,8.2µM*
CCOC(=O)c1cnc(SCc2nc(N)nc(Nc3ccccc3OC)n2)nc1N,16%,0,-8%,-4,-4%
COC(=O)c1sccc1NC(=S)Nc1cc(C)cc(C)c1,4.5µM*,0,5µM*,9,?
C/C(Cn1nnc([N+](=O)[O-])n1)=N\NC(=O)c1ccc(Cl)c(Cl)c1,?,-43*,13µM*,5,-7%
COCCNc1nc(C)cc(-c2cc(C(=O)NCc3ccccc3)on2)n1,1%,5,-7%,7,14%
CNc1ncnc2ccc(-c3ccccc3C)cc12,?,-24,42%,.,.
COc1cc(/C(C)=N\NC(N)=S)cc(OC)c1OC,?,-1,5.6µM*,-5,?
COc1ccc(NC(=O)C23CC4CC(CC(Cl)(C4)C2)C3)cc1S(=O)(=O)N1CCOCC1,.,.,.,-18,16µM*
COc1ccc(NC(=S)Nc2ccc(C)c(S(=O)(=O)N3CCCCC3)c2)cc1,?,3,?,-3,-14%
Cc1cc(C)cc(-n2c3nc4ccccc4nc3c3c(=O)n(Cc4ccco4)cnc32)c1,11µM*,3,11µM*,-17,-8%

# Screening results as filed in PubChem.
